# ChEMBL document CHEMBL5606458, “ASAP - ZIKV NS2B-NS3 protease fluorescence single point” (2024)
# In all, about 2,700 compounds went through this assay and about 160 (5.9%) showed an effect of 50% or more. Many of the other results were omitted from the sample, so strong results are more common in it than they were.
# Target: Nonstructural protein 3 (Zika virus) (UniProt A0A024AXB9)
# Sequence (A0A024AXB9 as listed by the source): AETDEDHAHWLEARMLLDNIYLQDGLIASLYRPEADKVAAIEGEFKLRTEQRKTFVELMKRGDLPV
structure (smiles),measurement,setting,value
N=C(N)NCCC[C@H](NC(=O)c1nccs1)C(=O)N[C@@H](CCCCN)C(=O)N[C@@H](C(N)=O)c1ccc(OCc2ccc(C(F)(F)F)cc2)cc1,inhibition,"PRVABC59, Concentration 15.0 uM, Number of replicates 1.0",91.8%
same,inhibition,"PRVABC59, Concentration 49.5 uM, Number of replicates 2.0, Standard deviation 0.021859715861266255 %",94.6%
same,inhibition,"PRVABC59, Concentration 49.5 uM, Number of replicates 2.0, Standard deviation 0.024233426369399808 %",96.9%
same,inhibition,"PRVABC59, Concentration 49.5 uM, Number of replicates 2.0, Standard deviation 0.10948739718766008 %",93.8%
same,inhibition,"PRVABC59, Concentration 49.5 uM, Number of replicates 2.0, Standard deviation 0.1218738502028297 %",97.5%
same,inhibition,"PRVABC59, Concentration 49.5 uM, Number of replicates 2.0, Standard deviation 0.12395624169405596 %",92.6%
same,inhibition,"PRVABC59, Concentration 49.5 uM, Number of replicates 2.0, Standard deviation 0.12648640130386196 %",91.3%
same,inhibition,"PRVABC59, Concentration 49.5 uM, Number of replicates 2.0, Standard deviation 0.127991549557883 %",97.2%
same,inhibition,"PRVABC59, Concentration 49.5 uM, Number of replicates 2.0, Standard deviation 0.13878114277667186 %",95.3%
same,inhibition,"PRVABC59, Concentration 49.5 uM, Number of replicates 2.0, Standard deviation 0.18792773988825517 %",89.4%
same,inhibition,"PRVABC59, Concentration 49.5 uM, Number of replicates 2.0, Standard deviation 0.2282484497468692 %",91.2%
same,inhibition,"PRVABC59, Concentration 49.5 uM, Number of replicates 2.0, Standard deviation 0.23805618998274827 %",97%
same,inhibition,"PRVABC59, Concentration 49.5 uM, Number of replicates 2.0, Standard deviation 0.25515230043791925 %",95.5%
same,inhibition,"PRVABC59, Concentration 49.5 uM, Number of replicates 2.0, Standard deviation 0.3144519047683829 %",85.9%
same,inhibition,"PRVABC59, Concentration 49.5 uM, Number of replicates 2.0, Standard deviation 0.8044343068166325 %",87.1%
same,inhibition,"PRVABC59, Concentration 49.5 uM, Number of replicates 2.0, Standard deviation 1.112040214687694 %",90.3%
same,inhibition,"PRVABC59, Concentration 49.5 uM, Number of replicates 2.0, Standard deviation 1.1256998397026805 %",90.4%
same,inhibition,"PRVABC59, Concentration 49.5 uM, Number of replicates 2.0, Standard deviation 1.7230548786677078 %",84.5%
same,inhibition,"PRVABC59, Concentration 49.5 uM, Number of replicates 2.0, Standard deviation 1.876040520916915 %",90.3%
same,inhibition,"PRVABC59, Concentration 49.8 uM, Number of replicates 2.0, Standard deviation 1.8581405857669444 %",97.9%
same,inhibition,"PRVABC59, Concentration 49.95 uM, Number of replicates 2.0, Standard deviation 2.309253478244507 %",87.4%
same,inhibition,"PRVABC59, Concentration 50.0 uM, Number of replicates 2.0, Standard deviation 0.36743959706585505 %",88.7%
same,inhibition,"PRVABC59, Concentration 99.01 uM, Number of replicates 2.0, Standard deviation 0.0 %",93.4%
same,inhibition,"PRVABC59, Concentration 99.01 uM, Number of replicates 2.0, Standard deviation 0.012046580828777775 %",94.9%
same,inhibition,"PRVABC59, Concentration 99.01 uM, Number of replicates 2.0, Standard deviation 0.02911571730090177 %",93.7%
same,inhibition,"PRVABC59, Concentration 99.01 uM, Number of replicates 2.0, Standard deviation 0.06378807510947981 %",97.6%
same,inhibition,"PRVABC59, Concentration 99.01 uM, Number of replicates 2.0, Standard deviation 0.067278508515758 %",98.8%
same,inhibition,"PRVABC59, Concentration 99.01 uM, Number of replicates 2.0, Standard deviation 0.0706826251762859 %",98.7%
same,inhibition,"PRVABC59, Concentration 99.01 uM, Number of replicates 2.0, Standard deviation 0.071545792633789 %",97.3%
same,inhibition,"PRVABC59, Concentration 99.01 uM, Number of replicates 2.0, Standard deviation 0.07721572387026257 %",95.8%
same,inhibition,"PRVABC59, Concentration 99.01 uM, Number of replicates 2.0, Standard deviation 0.10372575440882682 %",99%
same,inhibition,"PRVABC59, Concentration 99.01 uM, Number of replicates 2.0, Standard deviation 0.10948739718766008 %",97%
same,inhibition,"PRVABC59, Concentration 99.01 uM, Number of replicates 2.0, Standard deviation 0.11599352189858977 %",97.7%
same,inhibition,"PRVABC59, Concentration 99.01 uM, Number of replicates 2.0, Standard deviation 0.1471970254873272 %",98.8%
same,inhibition,"PRVABC59, Concentration 99.01 uM, Number of replicates 2.0, Standard deviation 0.27009049224933246 %",94.8%
same,inhibition,"PRVABC59, Concentration 99.01 uM, Number of replicates 2.0, Standard deviation 0.8601032130289737 %",94.3%
same,inhibition,"PRVABC59, Concentration 99.01 uM, Number of replicates 2.0, Standard deviation 0.9406367368140138 %",94.2%
same,inhibition,"PRVABC59, Concentration 99.01 uM, Number of replicates 2.0, Standard deviation 1.3348561042489029 %",88.7%
same,inhibition,"PRVABC59, Concentration 99.01 uM, Number of replicates 2.0, Standard deviation 1.4059433391708933 %",94.2%
same,inhibition,"PRVABC59, Concentration 99.01 uM, Number of replicates 2.0, Standard deviation 1.7588979073405244 %",89.5%
same,inhibition,"PRVABC59, Concentration 99.5 uM, Number of replicates 2.0, Standard deviation 0.12741970111728718 %",93.3%
same,inhibition,"PRVABC59, Concentration 99.5 uM, Number of replicates 2.0, Standard deviation 0.16892187143335857 %",101%
same,inhibition,"PRVABC59, Concentration 99.9 uM, Number of replicates 2.0, Standard deviation 1.5690280406728871 %",94.6%
same,inhibition,"PRVABC59, Concentration 100.0 uM, Number of replicates 2.0, Standard deviation 4.458993610342439 %",98%
same,inhibition,"PRVABC59, Concentration 198.0 uM, Number of replicates 2.0, Standard deviation 0.0026488451352126683 %",96.7%
same,inhibition,"PRVABC59, Concentration 198.0 uM, Number of replicates 2.0, Standard deviation 0.013907785659018856 %",98.8%
same,inhibition,"PRVABC59, Concentration 198.0 uM, Number of replicates 2.0, Standard deviation 0.021082865149513456 %",97.6%
same,inhibition,"PRVABC59, Concentration 198.0 uM, Number of replicates 2.0, Standard deviation 0.03251443916482027 %",97.8%
same,inhibition,"PRVABC59, Concentration 198.0 uM, Number of replicates 2.0, Standard deviation 0.03514709991020475 %",97.2%
same,inhibition,"PRVABC59, Concentration 198.0 uM, Number of replicates 2.0, Standard deviation 0.0599254007371534 %",99.1%
same,inhibition,"PRVABC59, Concentration 198.0 uM, Number of replicates 2.0, Standard deviation 0.06866497124437239 %",99.6%
same,inhibition,"PRVABC59, Concentration 198.0 uM, Number of replicates 2.0, Standard deviation 0.07418384817578288 %",97.3%
same,inhibition,"PRVABC59, Concentration 198.0 uM, Number of replicates 2.0, Standard deviation 0.0745722735316593 %",98.9%
same,inhibition,"PRVABC59, Concentration 198.0 uM, Number of replicates 2.0, Standard deviation 0.07483122376891023 %",96.4%
same,inhibition,"PRVABC59, Concentration 198.0 uM, Number of replicates 2.0, Standard deviation 0.07712401232790286 %",99.5%
same,inhibition,"PRVABC59, Concentration 198.0 uM, Number of replicates 2.0, Standard deviation 0.08816716098733327 %",99.7%
same,inhibition,"PRVABC59, Concentration 198.0 uM, Number of replicates 2.0, Standard deviation 0.09263944737652126 %",98.7%
same,inhibition,"PRVABC59, Concentration 198.0 uM, Number of replicates 2.0, Standard deviation 0.09449525741015294 %",99.7%
same,inhibition,"PRVABC59, Concentration 198.0 uM, Number of replicates 2.0, Standard deviation 0.3759148225392137 %",97%
same,inhibition,"PRVABC59, Concentration 198.0 uM, Number of replicates 2.0, Standard deviation 0.4983928899622956 %",97.6%
same,inhibition,"PRVABC59, Concentration 198.0 uM, Number of replicates 2.0, Standard deviation 0.5225777631622108 %",97.2%
same,inhibition,"PRVABC59, Concentration 198.0 uM, Number of replicates 2.0, Standard deviation 0.6944775623239552 %",94.7%
same,inhibition,"PRVABC59, Concentration 198.0 uM, Number of replicates 2.0, Standard deviation 1.5146538856468006 %",93.1%
same,inhibition,"PRVABC59, Concentration 200.0 uM, Number of replicates 1.0",97.4%
